Hits are enriched below; roughly 3.4% of the tested compounds scored in any of these assays.
MITF inh: MITF inhibitors, primary screen, biochemical, AlphaScreen, human. 650,000 tested, 0.91% active. Microphthalmia-associated transcription factor (Homo sapiens), O75030. inhibition, % at 2.6 µM. AlphaScreen MITF homodimerization, bead proximity signal. AID 1259374, 2018; in the data active means inhibition above about 50%;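 further: 0% = vehicle wells with protein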
Target sequence (O75030 whole entry, looked up): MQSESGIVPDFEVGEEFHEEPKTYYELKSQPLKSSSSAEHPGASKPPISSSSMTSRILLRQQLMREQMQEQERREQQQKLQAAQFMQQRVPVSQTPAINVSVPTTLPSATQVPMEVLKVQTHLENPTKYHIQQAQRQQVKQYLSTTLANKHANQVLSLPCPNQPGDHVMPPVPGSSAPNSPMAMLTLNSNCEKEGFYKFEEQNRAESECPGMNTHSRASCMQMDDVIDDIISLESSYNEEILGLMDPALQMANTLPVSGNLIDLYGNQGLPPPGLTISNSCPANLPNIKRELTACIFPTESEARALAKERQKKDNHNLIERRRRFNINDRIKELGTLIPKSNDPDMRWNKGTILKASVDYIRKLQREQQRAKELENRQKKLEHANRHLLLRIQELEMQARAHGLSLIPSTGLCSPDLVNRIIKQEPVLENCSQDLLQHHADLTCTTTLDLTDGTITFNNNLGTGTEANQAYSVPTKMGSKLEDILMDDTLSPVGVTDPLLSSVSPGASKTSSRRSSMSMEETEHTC
FBW7 act: FBW7 E3 ligase activators, primary screen, biochemical, AlphaScreen, human. normalized activity (activation), % at 26.1 µM. F-box/WD repeat-containing protein 7 (Homo sapiens), Q969H0. AlphaScreen FBW7–phospho-cyclin E peptide binding, activator screen. 650,000 tested, 0.13% active. AID 1259310, 2017; in the data active means normalized activity above about 1.9%;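 further: purified mutant Fbw7 with reduced substrate affinity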
TEAD-YAP block: TEAD-YAP interaction inhibition, primary screen, TEAD-YAP interaction inhibitor project, luminescence, HEK-TIYL cells; TEAD-Gal4/YAP UAS-luciferase luminescence; 640,000 tested, 1.4% active; inhibition, % at 9.12 µM; AID 1259422, 2018; in the data active means inhibition above about 32%;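 further: 0% = median of test compound wells and 100% = reference inhibitor wells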
GPR151 activ: activators of human GPR151, primary screen, cell-based, PathHunter beta-arrestin, luminescence; G-protein coupled receptor 151 (Homo sapiens), Q8TDV0; PathHunter beta-arrestin GPR151 cells; activation, % at 11.2 µM; 650,000 tested, 1% active; AID 1508602, 2020; in the data active means activation above about 4.9%;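 further: 0% = median of compound wells and 100% = cells with positive control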
* = called active by the depositor.

Screening Cc1cccc(NC(=O)c2sc3nc(C)cc(C)c3c2N)n1 returned MITF inh -14, FBW7 act 0, TEAD-YAP block 84* and GPR151 activ -2.
CN1C(=O)c2ccccc2CC1(C)C was read as MITF inh 10, FBW7 act 0, TEAD-YAP block -1 and GPR151 activ 0.
Screening O=C1OC(c2ccccc2F)=N/C1=C\c1ccccc1 returned MITF inh 6, FBW7 act 0, TEAD-YAP block 0 and GPR151 activ 0.
Cc1ccc(C(=O)NC23CC4CC(CC(C4)C2)C3)cc1S(=O)(=O)N1CCCCC1 was read as MITF inh -12, FBW7 act 0, TEAD-YAP block 2 and GPR151 activ 1.
`COC(=O)C1=C(C)NC2=C(C(=O)CC(c3ccccc3)C2)C1c1ccc(O)c([N+](=O)[O-])c1` (centres undefined) gave MITF inh 18, FBW7 act 0, TEAD-YAP block 9 and GPR151 activ 0.
Screening O=C(CNC(=O)Cc1ccccc1)NCC(=O)OCc1ccccc1 returned MITF inh -12, FBW7 act 0, TEAD-YAP block 7 and GPR151 activ 2.
`CCOc1ccc(-n2nc3ccc(NC(=O)c4ccc([N+](=O)[O-])cc4Cl)cc3n2)cc1` gave MITF inh -1, FBW7 act 0, TEAD-YAP block 0 and GPR151 activ 0.
Screening O=C(Nc1ccc(F)c(F)c1)c1ccc(F)c(S(=O)(=O)NCc2ccco2)c1 returned MITF inh 3, FBW7 act 1, TEAD-YAP block 38* and GPR151 activ 0.
CN(C)CCOCCOc1ccc(Cl)cc1C(C)(C)C was read as MITF inh 3, FBW7 act 0, TEAD-YAP block -8 and GPR151 activ 0.
Screening Cc1nc(CN(C)C(=O)c2cc(COc3ccc4ncccc4c3)on2)cs1 returned MITF inh 3, FBW7 act 0, TEAD-YAP block 37* and GPR151 activ 3.
For Cc1ccc(NC(=O)CSc2nc3cc4c(cc3c(=O)n2Cc2ccco2)OCO4)cc1Cl the results were MITF inh -3, FBW7 act 0, TEAD-YAP block 9 and GPR151 activ -2.
For Oc1c(C(O)(C(F)(F)F)C(F)(F)F)ccc2cccnc12 the results were MITF inh 47, FBW7 act 0, TEAD-YAP block 49* and GPR151 activ -2.
`O=c1cc(CSc2nnnn2-c2ccc(O)cc2)nc2sc3ccccc3n12` gave MITF inh 15, FBW7 act 0, TEAD-YAP block 8 and GPR151 activ 0.
Screening c1ccc(-n2cnc3c(NCc4nc5ccccc5[nH]4)nc(N4CCC(N5CCOCC5)CC4)nc32)cc1 returned MITF inh 8, FBW7 act 0, TEAD-YAP block 44* and GPR151 activ -1.
Cc1cc(F)c(F)cc1C(=O)N1CCCC1 was read as MITF inh -4, FBW7 act 0, TEAD-YAP block 11 and GPR151 activ 2.
`CCOc1ccc(CCNC(=O)C2CCCN2C(=O)OCc2ccccc2)cc1OCC` (centres undefined) gave MITF inh 2, FBW7 act 0, TEAD-YAP block 6 and GPR151 activ 0.
For COc1ccc(CCNC(=O)c2ccc3c(=O)n(Cc4ccco4)c(=S)[nH]c3c2)cc1OC the results were MITF inh -5, FBW7 act 0, TEAD-YAP block -8 and GPR151 activ -1.
Screening O=C(Nc1ccc(O)cc1)c1scc2c1CCCC2 returned MITF inh 0, FBW7 act 0, TEAD-YAP block 68* and GPR151 activ -2.
Screening O=C1CCCN1Cc1cc(Cl)c2cccnc2c1O returned MITF inh 64*, FBW7 act 0, TEAD-YAP block 9 and GPR151 activ 1.
COc1cc(NC(=O)Cc2ccc(Cl)cc2)cc(OC)c1 was read as MITF inh -2, FBW7 act 0, TEAD-YAP block -10 and GPR151 activ 2.
`COc1cc(/C=C2/C(=N)N3OC(C)=CC3=NC2=O)ccc1OCc1ccc2c(c1)OCO2` gave MITF inh 12, FBW7 act 0, TEAD-YAP block 48* and GPR151 activ -6.
Screening CCC(C)(C)c1ccc(OCCCC[n+]2cccc(C)c2)c(C(C)(C)CC)c1 returned MITF inh -22, FBW7 act 0, TEAD-YAP block 85* and GPR151 activ 2.
O=C(NCCN1CCOCC1)c1ccc(Cl)cc1[N+](=O)[O-] was read as MITF inh 5, FBW7 act 0, TEAD-YAP block 3 and GPR151 activ 3.
`O=C(NCC1CCCO1)c1ccc2c(=O)n(Cc3ccco3)c(SCC(=O)N3CCN(c4ccccc4)CC3)nc2c1` (centres undefined) gave MITF inh -2, FBW7 act 0, TEAD-YAP block 35* and GPR151 activ 0.
Screening Cn1nnnc1Sc1nc(CN2CCOCC2)nc2scc(-c3cccs3)c12 returned MITF inh -1, FBW7 act 0, TEAD-YAP block 61* and GPR151 activ -1.
`COc1ccc(/C=N/NC(=O)c2[nH]nc3c2CCc2ccccc2-3)cc1OC` gave MITF inh 12, FBW7 act 0, TEAD-YAP block 46* and GPR151 activ -2.
For CCCCCCCc1c2c(C)c(C(=O)OCC)nc-2cc2n1CC(C)=C2C the results were MITF inh 11, FBW7 act 0, TEAD-YAP block 42* and GPR151 activ 2.
For COc1cc(C(C)=O)ccc1OCC(=O)Nc1nccs1 the results were MITF inh 8, FBW7 act 0, TEAD-YAP block 56* and GPR151 activ -6.
For O=C(NCCOc1cccnc1)c1ccc(-n2cc(NC(=O)c3ccoc3)cn2)cc1 the results were MITF inh -10, FBW7 act 0, TEAD-YAP block 52* and GPR151 activ -1.
Cc1ccccc1-n1c(SCC(=O)Nc2nccs2)nnc1-c1cccnc1 was read as MITF inh 3, FBW7 act 0, TEAD-YAP block 62* and GPR151 activ 1.
Cc1cc(N2CCCCC2)nc(NCCNC(=O)c2ccco2)n1 was read as MITF inh -8, FBW7 act 0, TEAD-YAP block 41* and GPR151 activ 2.
For O=C(NC1CCCC1)c1cc(-c2ccc(O)cc2)on1 the results were MITF inh 1, FBW7 act 0, TEAD-YAP block 40* and GPR151 activ 0.
For Oc1ccc(/C=N/Nc2ccc3ccccc3n2)c(O)c1O the results were MITF inh 21, FBW7 act -1, TEAD-YAP block -30 and GPR151 activ -1.
Screening Cc1ccc(C(=O)O/N=C(\N)c2ccccc2)c(Cl)c1 returned MITF inh 4, FBW7 act 0, TEAD-YAP block 74* and GPR151 activ 5.
COc1ccc(NC(=O)CNC(=O)c2nn(-c3ccc(OC)c(OC)c3)c(=O)c3ccccc23)cc1OC was read as MITF inh 4, FBW7 act 0, TEAD-YAP block 34* and GPR151 activ -1.
